Three molecules from PubChem BioAssay (NCI) can be followed below.

The panel holds about 83,000 compounds, 20% with a hit somewhere; the sample as a whole holds those more often.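 Values shown are percent growth following 48 h exposure of cells in 96-well plates to a single concentration of compound; below 10 was considered active.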 Calls of active or inactive are those of the source.

The test system of the experiment is HL-60(TB) leukemia. Put plainly: NCI-60 one-dose screen, 48 h (100 = growth as untreated, 0 = no growth, -100 = all killed). The following applies: 10 µM unless noted.
As to `CCn1c(CSc2nc3ccccc3c(=O)n2CCc2ccccc2)n[nH]c1=S`, the growth is 90.9% (inactive).
With `N#Cc1c(-c2cccc(Cl)c2)cc(-c2cccc(Cl)c2)[nH]c1=O` the figure was -11.9% (active); with `Nc1cccc2c1CN(C1CCC(=O)NC1=O)C2=O` (stereo not drawn), 105% (inactive).
